Among the data in the supplement of paper PMC12045047 are proliferation values, retold here.

In the first experiment the test system is primary human airway basal cells (HBEC, luciferase-transduced). Put plainly: proliferation (luciferase bioluminescence) Z score relative to plate mean; higher = more proliferation / more cells, active = 1.96 or more. As to conditions: donor: 1; 0.5 µM; library: ENZO Libraries; 4 days. As to the method: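 Primary human bronchial epithelial (airway basal) cells from two donors, lentivirally transduced with pHIV-Luc-ZsGreen, were seeded at 2000 cells/well in 384-well plates in FAD medium with ENZO or Prestwick library compounds and cultured for 4 days. Luciferin was then added and bioluminescence was read as a measure of cell number. Relative light units were converted to Z scores against the plate, and the mean of triplicate wells is reported.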
As for `NCCc1ccc(S(=O)(=O)F)cc1`, the proliferation was -0.284 (inactive).
Turning to `N#CC(C#N)=Cc1ccc([N+](=O)[O-])c(O)c1`, the proliferation was -0.571 (inactive).
For `N#C/C(=C\c1ccc(O)c(O)c1)C(N)=S`, the proliferation is -0.0372 (inactive).
Turning to `CCC(=O)CCCCC[C@@H]1NC(=O)[C@H]2CCCCN2C(=O)[C@H]([C@@H](C)CC)NC(=O)[C@H](Cc2cn(OC)c3ccccc23)NC1=O` [Apicidin], the proliferation was -0.149 (inactive).
For `CC(=O)Oc1ccc(/C=C/c2cc(OC(C)=O)cc(OC(C)=O)c2)cc1` [Triacetylresveratrol], the proliferation was 1.28 (inactive).
Same read-out and setting: the figure for `C/C(O)=C(\C#N)C(=O)Nc1cc(Br)ccc1Br` is 0.22 (inactive); for `CC(=O)c1c(O)c(C)c(O)c(Cc2c(O)c3c(c(C(=O)/C=C/c4ccccc4)c2O)OC(C)(C)C=C3)c1O` [Rottlerin] it is 0.583 (inactive); for `N#CC(C#N)=Cc1cc(O)c(O)c(O)c1` it is -0.0382 (inactive).
On to `N#CC(C#N)=Cc1ccc(O)c(O)c1`, for which the proliferation was 0.456 (inactive).
The same measure, in the same setting: with `N[C@@H]1C[C@H]1c1ccccc1.N[C@H]1C[C@@H]1c1ccccc1` [Tranylcypromine hemisulfate] the figure was -0.212 (inactive); with `Cc1cc(O)c2c(=O)c3c(O)cc(O)c4c5c(O)cc(O)c6c(=O)c7c(O)cc(C)c8c1c2c(c34)c(c78)c65` [Hypericin], 0.248 (inactive).
As to `COC[C@H]1OC(=O)c2coc3c2[C@@]1(C)C1=C(C3=O)[C@@H]2CCC(=O)[C@@]2(C)C[C@H]1OC(C)=O` [Wortmannin], the proliferation is -1.04 (inactive).
On the same count and under the same terms, with `N#CC(C#N)=Cc1cc(O)c(O)c([N+](=O)[O-])c1` the figure was -0.414 (inactive).

The experiment is the same for the next values; noted with them: donor: 1; 5 µM; library: ENZO Libraries; 4 days.
With `NCCc1ccc(S(=O)(=O)F)cc1`, the proliferation was -0.0822 (inactive).
On the same count and under the same terms, with `N#CC(C#N)=Cc1ccc([N+](=O)[O-])c(O)c1` the figure was -0.0791 (inactive); with `N#C/C(=C\c1ccc(O)c(O)c1)C(N)=S`, -0.285 (inactive); with `CCC(=O)CCCCC[C@@H]1NC(=O)[C@H]2CCCCN2C(=O)[C@H]([C@@H](C)CC)NC(=O)[C@H](Cc2cn(OC)c3ccccc23)NC1=O` [Apicidin], -0.303 (inactive).
For the compound `CC(=O)Oc1ccc(/C=C/c2cc(OC(C)=O)cc(OC(C)=O)c2)cc1` [Triacetylresveratrol], the proliferation is 4.6 (active).
Still for that read-out and setting: the figure for `C/C(O)=C(\C#N)C(=O)Nc1cc(Br)ccc1Br` is 0.228 (inactive).
On the same count and under the same terms, with `CC(=O)c1c(O)c(C)c(O)c(Cc2c(O)c3c(c(C(=O)/C=C/c4ccccc4)c2O)OC(C)(C)C=C3)c1O` [Rottlerin] the figure was -0.384 (inactive).
On the same count and under the same terms, with `N#CC(C#N)=Cc1cc(O)c(O)c(O)c1` the figure was -0.000622 (inactive); with `N#CC(C#N)=Cc1ccc(O)c(O)c1`, 0.134 (inactive); with `N[C@@H]1C[C@H]1c1ccccc1.N[C@H]1C[C@@H]1c1ccccc1` [Tranylcypromine hemisulfate], -0.48 (inactive).
As to `Cc1cc(O)c2c(=O)c3c(O)cc(O)c4c5c(O)cc(O)c6c(=O)c7c(O)cc(C)c8c1c2c(c34)c(c78)c65` [Hypericin], the proliferation was -0.261 (inactive).
Regarding `COC[C@H]1OC(=O)c2coc3c2[C@@]1(C)C1=C(C3=O)[C@@H]2CCC(=O)[C@@]2(C)C[C@H]1OC(C)=O` [Wortmannin], the proliferation was -0.831 (inactive).
Still for that read-out and setting: the figure for `N#CC(C#N)=Cc1cc(O)c(O)c([N+](=O)[O-])c1` is -0.101 (inactive).
